Measurements from PMC4336329 (PLoS ONE, 2015).
The campaign covered roughly 310,000 compounds. About 14,000 (4.5%) showed an effect of 50% or more. The effect is printed as a negative number. Only a selection was taken, and strong results are over-represented in it overall.

biological target: human ether-à-go-go-related gene (hERG) potassium channel (human, UniProt Q12809); experiment: primary screen, population patch clamp on CHO cells stably expressing hERG; higher = less effect of the substance
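Also: peak tail current of the secondary pulse compared with the same well before compound.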

human ether-à-go-go-related gene (hERG) potassium channel, sequence (Q12809 whole entry, looked up): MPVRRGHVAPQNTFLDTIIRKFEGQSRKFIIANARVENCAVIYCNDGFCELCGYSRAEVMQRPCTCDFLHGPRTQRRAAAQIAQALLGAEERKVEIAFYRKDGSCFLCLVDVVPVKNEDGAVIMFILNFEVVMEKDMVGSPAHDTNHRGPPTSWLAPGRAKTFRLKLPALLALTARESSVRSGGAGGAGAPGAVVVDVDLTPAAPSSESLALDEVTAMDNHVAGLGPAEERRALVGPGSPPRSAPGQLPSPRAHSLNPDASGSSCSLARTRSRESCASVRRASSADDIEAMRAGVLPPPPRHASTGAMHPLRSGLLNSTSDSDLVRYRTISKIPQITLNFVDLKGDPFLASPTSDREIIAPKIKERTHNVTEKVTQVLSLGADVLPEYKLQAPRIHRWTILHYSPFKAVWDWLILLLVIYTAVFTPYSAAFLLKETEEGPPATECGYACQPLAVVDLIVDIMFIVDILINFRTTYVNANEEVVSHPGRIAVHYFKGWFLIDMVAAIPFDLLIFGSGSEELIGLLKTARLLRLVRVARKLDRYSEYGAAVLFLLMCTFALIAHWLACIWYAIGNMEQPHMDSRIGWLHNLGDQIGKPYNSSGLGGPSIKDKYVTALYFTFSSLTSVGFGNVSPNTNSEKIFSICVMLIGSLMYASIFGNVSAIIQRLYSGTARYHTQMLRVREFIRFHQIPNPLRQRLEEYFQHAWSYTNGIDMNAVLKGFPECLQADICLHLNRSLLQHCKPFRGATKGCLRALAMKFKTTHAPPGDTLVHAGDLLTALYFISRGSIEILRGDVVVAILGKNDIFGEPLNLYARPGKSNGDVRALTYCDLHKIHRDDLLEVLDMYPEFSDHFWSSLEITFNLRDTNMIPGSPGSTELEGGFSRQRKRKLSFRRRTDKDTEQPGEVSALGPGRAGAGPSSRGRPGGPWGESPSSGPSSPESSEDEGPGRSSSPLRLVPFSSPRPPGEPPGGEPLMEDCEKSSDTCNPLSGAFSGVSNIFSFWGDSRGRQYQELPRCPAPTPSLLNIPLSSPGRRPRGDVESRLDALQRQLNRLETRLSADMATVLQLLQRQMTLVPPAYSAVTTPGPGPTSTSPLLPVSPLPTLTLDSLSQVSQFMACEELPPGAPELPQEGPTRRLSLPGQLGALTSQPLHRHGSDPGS

Row | SMILES | hERG current change (%, negative = inhibition) at 10uM [%]
1 | Cc1ccc(-c2csc(NC(=O)c3cc([N+](=O)[O-])ccc3N3CCOCC3)n2)cc1 | 15.4
2 | O=C(CSc1nnc(Cn2nnc(-c3ccccc3)n2)n1-c1ccccc1)Nc1ccc(F)cc1 | 3.55
3 | COc1ccccc1CNC(=O)CCc1c(C)nc2cc(-c3ccccc3OC)nn2c1C | -11.5
4 | CCC1CCCCN1CC(=O)c1c(C)[nH]c2ccccc12 (stereo not shown) | -27.4
5 | CC1(C)OC(=O)C(=NNc2ccccc2[N+](=O)[O-])C(=O)O1 | 24.3
6 | CCCCn1c(SCc2nnc(-c3ccccc3)o2)nc2c1c(=O)n(C)c(=O)n2C | -56
7 | CCOC(=O)N1CCN(C(=O)Nc2ccc(Cl)cc2)CC1 | -11.4
8 | Cn1c(SCC(=O)Nc2ccc(Cl)cn2)nnc1C1CC1 | -3.25
9 | CCCCn1c(CN(C)Cc2ccccc2)nc2c1c(=O)n(C)c(=O)n2C | -39.9
10 | O=C1C2C3C=CC(C3)C2C(=O)N1c1ccc(N2CCN(c3ccccn3)CC2)c([N+](=O)[O-])c1 (stereo not shown) | -18.6
11 | Cc1c(OCC(=O)NCCCn2ccnc2)ccc2c3c(c(=O)oc12)CCCC3 | -48.2
12 | CCOc1ccccc1N1CCN(Cc2cccc(OC)c2OC)CC1 | -17
13 | Cc1ccc(S(=O)(=O)N2CCN(CC(=O)N/N=C\C(Cl)=C\c3ccccc3)CC2)cc1 | -48
14 | c1ccc(Cc2nn3c(COc4ccccc4)nnc3s2)cc1 | 6.61
15 | CCOc1ncnc2c1sc1nc(C)cc(C)c12 | 16
16 | CSc1ccc(CN(C)CC(=O)NC(C)c2ccccc2)cc1 (stereo not shown) | -83.9
17 | NNc1nc(-c2ccccc2)c2cc(Cl)ccc2n1 | -11.3
18 | COc1ccc(F)c(-c2nc(CN3CCN(C(=O)c4ccco4)CC3)c(C)o2)c1 | -35.9
19 | CCOc1ccc2nc(SCC(=O)Nc3ccc4[nH]c(=O)[nH]c4c3)[nH]c2c1 | 27
20 | CCC(C)N1CC23C=CC(O2)C(C(=O)OCc2ccccc2)C3C1=O (stereo not shown) | 5.54
21 | CCCCn1nc(C(=O)Nc2c(C)n(C)n(-c3ccccc3)c2=O)c2ccccc2c1=O | -17.9
22 | COc1cc(OC)cc(C(=O)N/N=C/c2ccc(OC)c(COc3ccc(F)cc3)c2)c1 | 6.62

Row | SMILES | hERG current change (%, negative = inhibition) at 10uM [%]
23 | Cc1ccc(-n2cc(CNC(C)c3cnn(C)c3C)c(-c3ccc(F)cc3)n2)cc1 (stereo not shown) | -30.7
24 | COc1ccc(/C=N/NC(=O)c2ccoc2C)cc1O | -4.47
25 | CN(CCOc1ccc(Br)cc1)CC(O)c1ccccc1.O=C(O)C(=O)O (stereo not shown) | -63.1
26 | COc1ccc(CC(C)N2CCN(Cc3ccccc3)CC2)c(OC)c1 (stereo not shown) | -75.3
27 | Cl.Cn1nnnc1SCCNCc1ccccc1OCc1ccc(F)cc1 | -29.6
28 | O=C(CSc1nc2c(c(C(F)(F)F)n1)CCc1ccccc1-2)NCc1ccco1 | 2.99
29 | CC(C(=O)O/N=C(\N)c1cccnc1)c1ccc([N+](=O)[O-])cc1 (stereo not shown) | -56.8
30 | COc1ccccc1N1CCN(/N=C\C(Br)=C\c2ccccc2)CC1 | 10.2
31 | Cc1ccc(-c2ccc(S(=O)(=O)N3CC(C)OC(C)C3)cc2)cc1 (stereo not shown) | 18.7
32 | CCC(C)/C(C)=N/NC(=O)CSc1nc2ccccc2[nH]1 (stereo not shown) | 2.26
33 | CCOC(=O)/C=C1\SCC(=O)N1CC(=O)NC(C)c1ccccc1 (stereo not shown) | -15.2
34 | N#Cc1ccc(-c2nc3ccccc3nc2-c2ccccc2)cc1C#N | 21.7
35 | CCN(CC)CC(C)CNC(=O)C1(O)c2ccccc2NC(=O)N1c1ccc(Cl)c(Cl)c1 (stereo not shown) | 3.31
36 | Cc1sc2nc(CN3CCCC3)nc(Cl)c2c1C | -4.03
37 | C[C@H](N)c1nnc(SCC(=O)c2ccc(Cl)cc2)o1 | -6.79
38 | COc1ccc(C2C3=C(CC(C)(C)CC3=O)Nc3c2c(=O)[nH]c(=O)n3Cc2ccccc2)cc1OC (stereo not shown) | -3.11
39 | COc1ccc(CCNC(=O)C2CCN(S(=O)(=O)c3ccc(NC(C)=O)cc3)CC2)cc1OC | 9.83
40 | CCN1CCN(c2ccc(NC(=O)c3ccc(F)cc3)cc2Cl)CC1 | -75.6
41 | COc1cc(C2NC(=O)CCC2[N+](=O)[O-])cc(OC)c1OC (stereo not shown) | 29.6
42 | CC(=O)c1ccc(NC(=O)C(C)N2CCN(C/C=C/c3ccccc3)CC2)cc1 (stereo not shown) | -71.4
43 | Fc1ccc(CN2CCCCCCC2)cc1F | -24
